This is one part of a sample in which the strongest signals are shown more often than they occur.
Tests used:
Experiment in all cases: glycan array binding signal (z-score within array); higher = stronger binding
Conditions in all cases: glycan notation: IUPAC condensed, linker removed; mutation: D224N
[1] = target: Fuc(a1-2)Gal(b1-3)GlcNAc(b1-2)Man(a1-3)[Fuc(a1-2)Gal(b1-3)GlcNAc(b1-2)Man(a1-6)]Man(b1-4)GlcNAc(b1-4)GlcNAc
Method in brief: (§1)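 From the Consortium for Functional Glycomics database, 3228 arrays were curated, keeping only those whose protein sequence was available. Binding is given as a within-array Z-score averaged across arrays sharing a protein sequence and across linkers. Negative Z-scores can be read as non-binding.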

[2] = target: Fuc(a1-2)Gal(b1-3)GlcNAc(b1-3)[Neu5Ac(a2-6)Gal(b1-4)GlcNAc(b1-6)]Gal(b1-4)Glc
Method in brief: as §1

[3] = target: Fuc(a1-2)Gal(b1-3)GlcNAc6S
Method in brief: as §1

[4] = target: Fuc(a1-2)Gal(b1-4)GlcNAc(b1-3)GalNAc
Method in brief: as §1

[5] = target: Fuc(a1-2)Gal(b1-4)GlcNAc(b1-3)[Fuc(a1-2)Gal(b1-4)GlcNAc(b1-6)]GalNAc
Method in brief: as §1

[6] = target: Fuc(a1-2)[Gal(a1-3)]Gal(b1-3)GalNAc
Method in brief: as §1

[7] = target: Fuc(a1-2)[GalNAc(a1-3)]Gal(b1-3)GlcNAc
Method in brief: as §1

[8] = target: Fuc(a1-2)[GalNAc(a1-3)]Gal(b1-4)GlcNAc(b1-3)Gal(b1-4)GlcNAc(b1-3)Gal(b1-4)GlcNAc
Method in brief: as §1

[9] = target: Fuc(a1-3)[Gal(b1-4)]Glc6S
Method in brief: as §1

[10] = target: Fuc(a1-3)[Gal(b1-4)]GlcNAc(b1-2)Man(a1-3)[Fuc(a1-3)[Gal(b1-4)]GlcNAc(b1-2)Man(a1-6)]Man(b1-4)GlcNAc(b1-4)[Fuc(a1-6)]GlcNAc
Method in brief: as §1

[11] = target: Fuc(a1-3)[Gal(b1-4)]GlcNAc(b1-3)Gal(b1-4)[Fuc(a1-3)]GlcNAc(b1-3)Gal(b1-4)[Fuc(a1-3)]GlcNAc
Method in brief: as §1

[12] = target: Fuc(a1-3)[Gal(b1-4)]GlcNAc(b1-6)GalNAc
Method in brief: as §1

Gal(a1-2)Gal = target: Gal(a1-2)Gal
Method in brief: as §1

Gal(a1-3)GalNAc = target: Gal(a1-3)GalNAc
Method in brief: as §1

Gal(b1-3)GlcNAc(b1-2)Man = target: Gal(b1-3)GlcNAc(b1-2)Man
Method in brief: as §1

[13] = target: Gal(b1-3)GlcNAc(b1-3)Gal(b1-4)GlcNAc(b1-6)[Gal(b1-3)GlcNAc(b1-3)]Gal(b1-4)Glc
Method in brief: as §1

[14] = target: Gal(b1-4)GlcNAc(b1-3)Gal(b1-4)GlcNAc(b1-2)[Gal(b1-4)GlcNAc(b1-3)Gal(b1-4)GlcNAc(b1-6)]Man(a1-6)[Gal(b1-4)GlcNAc(b1-3)Gal(b1-4)GlcNAc(b1-2)Man(a1-3)]Man(b1-4)GlcNAc(b1-4)GlcNAc
Method in brief: as §1

[15] = target: Gal(b1-4)GlcNAc(b1-3)Gal(b1-4)GlcNAc(b1-3)Gal(b1-4)GlcNAc(b1-3)Gal(b1-4)GlcNAc(b1-2)Man(a1-3)[Gal(b1-4)GlcNAc(b1-3)Gal(b1-4)GlcNAc(b1-3)Gal(b1-4)GlcNAc(b1-3)Gal(b1-4)GlcNAc(b1-2)Man(a1-6)]Man(b1-4)GlcNAc(b1-4)[Fuc(a1-6)]GlcNAc
Method in brief: as §1

[16] = target: Gal(b1-4)GlcNAc(b1-3)Gal(b1-4)GlcNAc(b1-3)Gal(b1-4)GlcNAc(b1-3)Gal(b1-4)GlcNAc(b1-3)Gal(b1-4)GlcNAc(b1-2)Man(a1-3)[Gal(b1-4)GlcNAc(b1-3)Gal(b1-4)GlcNAc(b1-3)Gal(b1-4)GlcNAc(b1-3)Gal(b1-4)GlcNAc(b1-3)Gal(b1-4)GlcNAc(b1-2)Man(a1-6)]Man(b1-4)GlcNAc(b1-4)GlcNAc
Method in brief: as §1

[17] = target: Gal3S(b1-4)[Fuc(a1-3)]Glc6S
Method in brief: as §1

Gal3S6S(b1-4)GlcNAc = target: Gal3S6S(b1-4)GlcNAc
Method in brief: as §1

Gal6S(b1-4)Glc6S = target: Gal6S(b1-4)Glc6S
Method in brief: as §1

[18] = target: Glc(a1-4)Glc(a1-4)Glc(a1-4)Glc
Method in brief: as §1

[19] = target: GlcNAc(a1-4)Gal(b1-4)GlcNAc
Method in brief: as §1

[20] = target: GlcNAc(a1-4)Gal(b1-4)GlcNAc(b1-3)Gal(b1-4)GlcNAc(b1-3)Gal(b1-4)GlcNAc
Method in brief: as §1

[21] = target: GlcNAc(a1-4)Gal(b1-4)GlcNAc(b1-3)Gal(b1-4)[Fuc(a1-3)]GlcNAc(b1-3)Gal(b1-4)[Fuc(a1-3)]GlcNAc
Method in brief: as §1

[22] = target: GlcNAc(b1-3)Gal(b1-4)GlcNAc(b1-3)Gal(b1-4)GlcNAc(b1-2)Man(a1-3)[GlcNAc(b1-3)Gal(b1-4)GlcNAc(b1-3)Gal(b1-4)GlcNAc(b1-2)Man(a1-6)]Man(b1-4)GlcNAc(b1-4)GlcNAc
Method in brief: as §1

[23] = target: GlcNAc(b1-3)Gal(b1-4)GlcNAc(b1-3)Gal(b1-4)GlcNAc(b1-2)[GlcNAc(b1-3)Gal(b1-4)GlcNAc(b1-3)Gal(b1-4)GlcNAc(b1-6)]Man(a1-6)[GlcNAc(b1-3)Gal(b1-4)GlcNAc(b1-3)Gal(b1-4)GlcNAc(b1-2)Man(a1-3)]Man(b1-4)GlcNAc(b1-4)[Fuc(a1-6)]GlcNAc
Method in brief: as §1

[24] = target: GlcNAc(b1-3)Gal(b1-4)GlcNAc(b1-3)Gal(b1-4)GlcNAc(b1-3)Gal(b1-4)GlcNAc(b1-2)Man(a1-3)[GlcNAc(b1-3)Gal(b1-4)GlcNAc(b1-3)Gal(b1-4)GlcNAc(b1-3)Gal(b1-4)GlcNAc(b1-2)Man(a1-6)]Man(b1-4)GlcNAc(b1-4)[Fuc(a1-6)]GlcNAc
Method in brief: as §1

[25] = target: GlcNAc(b1-3)Gal(b1-4)GlcNAc(b1-3)Gal(b1-4)GlcNAc(b1-3)Gal(b1-4)GlcNAc(b1-3)Gal(b1-4)GlcNAc(b1-2)Man(a1-3)[GlcNAc(b1-3)Gal(b1-4)GlcNAc(b1-3)Gal(b1-4)GlcNAc(b1-3)Gal(b1-4)GlcNAc(b1-3)Gal(b1-4)GlcNAc(b1-2)Man(a1-6)]Man(b1-4)GlcNAc(b1-4)GlcNAc
Method in brief: as §1

B1: a L Fucosidase (Thermotoga maritima) (protein)
chain: MASMKPRYKPDWESLREHTVPKWFDKAKFGIFIHWGIYSVPGWATPTGELGKVPMDAWFFQNPYAEWYENSLRIKESPTWEYHVKTYGENFEYEKFADLFTAEKWDPQEWADLFKKAGAKYVIPTTKHHDGFCLWGTKYTDFNSVKRGPKRDLVGDLAKAVREAGLRFGVYYSGGLDWRFTTEPIRYPEDLSYIRPNTYEYADYAYKQVMELVDLYLPDVLWNNMGWPEKGKEDLKYLFAYYYNKHPEGSVNDRWGVPHWDFKTAEYHVNYPGDLPGYKWEFTRGIGLSFGYNRNEGPEHMLSVEQLVYTLVDVVSKGGNLLLNVGPKGDGTIPDLQKERLLGLGEWLRKYGDAIYGTSVWERCCAKTEDGTEIRFTRKCNRIFVIFLGIPTGEKIVIEDLNLSAGTVRHFLTGERLSFKNVGKNLEITVPKKLLETDSITLVLEAVEE
glycan array binding signal (z-score) [1]: 0.227
glycan array binding signal (z-score) [2]: -0.742
glycan array binding signal (z-score) [3]: -0.396
glycan array binding signal (z-score) [4]: 0.144
glycan array binding signal (z-score) [5]: 0.657
glycan array binding signal (z-score) [6]: -0.35
glycan array binding signal (z-score) [7]: 2.8
glycan array binding signal (z-score) [8]: 0.201
glycan array binding signal (z-score) [9]: 2.33
glycan array binding signal (z-score) [10]: 1.05
glycan array binding signal (z-score) [11]: 0.062
glycan array binding signal (z-score) [12]: -0.2
glycan array binding signal (z-score) (Gal(a1-2)Gal): -0.446
glycan array binding signal (z-score) (Gal(a1-3)GalNAc): -0.41
glycan array binding signal (z-score) (Gal(b1-3)GlcNAc(b1-2)Man): 0.366
glycan array binding signal (z-score) [13]: -0.509
glycan array binding signal (z-score) [14]: 1.93
glycan array binding signal (z-score) [15]: 0.731
glycan array binding signal (z-score) [16]: 0.594
glycan array binding signal (z-score) [17]: 0.443
glycan array binding signal (z-score) (Gal3S6S(b1-4)GlcNAc): 1.33
glycan array binding signal (z-score) (Gal6S(b1-4)Glc6S): -0.426
glycan array binding signal (z-score) [18]: 2.84
glycan array binding signal (z-score) [19]: -0.293
glycan array binding signal (z-score) [20]: 0.079
glycan array binding signal (z-score) [21]: 0.08
glycan array binding signal (z-score) [22]: 0.079
glycan array binding signal (z-score) [23]: 0.296
glycan array binding signal (z-score) [24]: 3.94
glycan array binding signal (z-score) [25]: -0.204

From the supplement of paper PMC8728848
